The values that follow come from PubChem BioAssay AID1851 (National Center for Advancing Translational Sciences (NCATS), 2009).

Screen size: about 16,000 compounds; about 5,100 (32%) were called active. About 25% were inconclusive and are not listed. The list shows a part of the results. Values without a mark were called inactive. Calls come from the whole dose curve; as a rule, active = well fitted curve in the direction sought with a large enough effect; inconclusive = small, poorly fitted or top-dose-only effect, or effect the other way; inactive = no such curve, though single readings can be large or run the other way.
% is set by controls: 0 for no effect and ±100 for the full control effect.

This experiment deals with Cytochrome P450 3A4 (Homo sapiens) (UniProt P08684). As to the kind of experiment: Cytochrome panel assay with activity outcomes. The settings on record: recombinant CYP, pro-luciferin dealkylation, luminescence, p450-cyp3a4; series mostly up to 57.1 µM.
Cytochrome P450 3A4 (Homo sapiens), sequence (P08684 whole entry, looked up): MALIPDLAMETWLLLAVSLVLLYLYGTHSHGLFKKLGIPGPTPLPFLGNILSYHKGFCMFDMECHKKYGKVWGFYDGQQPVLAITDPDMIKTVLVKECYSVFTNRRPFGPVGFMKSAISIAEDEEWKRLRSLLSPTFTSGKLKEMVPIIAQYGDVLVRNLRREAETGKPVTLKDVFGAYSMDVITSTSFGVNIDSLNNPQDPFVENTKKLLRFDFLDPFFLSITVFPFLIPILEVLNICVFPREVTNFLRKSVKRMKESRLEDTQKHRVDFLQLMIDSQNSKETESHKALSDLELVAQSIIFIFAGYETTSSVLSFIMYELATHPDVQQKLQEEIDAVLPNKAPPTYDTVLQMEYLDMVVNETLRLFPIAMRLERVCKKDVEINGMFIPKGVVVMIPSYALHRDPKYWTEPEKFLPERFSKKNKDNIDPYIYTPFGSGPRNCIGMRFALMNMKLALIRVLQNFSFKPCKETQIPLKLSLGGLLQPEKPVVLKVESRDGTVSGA
Consider `COc1ccc(S(=O)(=O)N2CCCN(CC(=O)Nc3ccc(OC)c(Cl)c3)CC2)cc1`, for which the half-maximal activity concentration (AC50) is 7.94 µM (active). For `C=CCOc1ccccc1OC[C@H](O)CNC(C)C`, the AC50 entry is “inactive”.

Regarding `O=S(=O)(c1ccccc1)N1CN2CN(C1)CN(S(=O)(=O)c1ccccc1)C2`, the activity, negative = inhibition was -1.65% [at 11.4 µM].

On to `COc1cc(=O)n2c(n1)SCCC2`, for which the activity, negative = inhibition is -0.256% [at 2.29 µM]. As for `O=C1C[C@@H](O)[C@@H](O)[C@@H]2[C@H]3C(=O)N(c4ccc(F)cc4F)C(=O)[C@@H]3CC[C@H]12`, the activity, negative = inhibition is -11% [at 11.4 µM]. As for `Cc1cccc2c1OCC/C2=N\NC(=O)COc1ccccc1`, the concentration at half-maximal activity (AC50) is 15.8 µM (active). On to `COc1cc2c(C(=O)N3CCN(C)CC3)c(C)n(-c3ccccc3)c2cc1Br`, for which the AC50 was 1.12 µM (active). On the same count and under the same terms, the same measure for `c1ccc(SCc2nc3ccccc3[nH]2)cc1`: 12.6 µM (active). On to `Cc1ccc(S(=O)(=O)NC(=O)NN2C[C@H]3CCC[C@@H]3C2)cc1`, for which the AC50 result is “inactive”.

As for `C[C@@H](C(=O)NCc1cccc2ccccc12)[C@H]1C[C@]1(C)[C@H](NC(=O)OCc1ccccc1)c1ccccc1`, the AC50 is 0.398 µM (active).

In the case of `CN(C)c1ccc(-c2cc(Nc3ccc(F)cc3)ncn2)cc1`, the half-maximal activity concentration (AC50) is 10 µM (active). On to `CCOc1c2ccc(C(=O)NCCc3cccs3)cc2nn1CC`, for which the activity, negative = inhibition is -0.473% [at 2.29 µM]. With `COc1ccc(C(=O)N2CCC3(CC2)CN(C(=O)Nc2ccccc2)C3)cc1`, the AC50 result is “inactive”.

Consider `Cc1cc(C)n(-c2ccc(Cl)c(C(=O)O)n2)n1`, for which the AC50 result was “inactive”. In the case of `Cc1ccc(C(=O)NNC(=O)CSc2nnc3c(n2)[nH]c2ccc(F)cc23)cc1`, the AC50 is 1.58 µM (active). Still for that read-out and setting: to `Cc1cccc(Oc2coc3cc(OC(=O)c4cccs4)ccc3c2=O)c1` belongs 11.2 µM (active). Take `O=C(COc1ccc([N+](=O)[O-])cc1)NCc1ccccc1`: the AC50 entry was “inactive”. Regarding `NS(=O)(=O)c1cc(C(=O)O)c(O)c2ccccc12`, the activity, negative = inhibition was -3.6% [at 11.4 µM]. As to `C=CC[C@@H](C(=O)O)c1ccccc1`, the activity, negative = inhibition is -1.41% [at 11.4 µM]. With `O=C1[C@H]2[C@H]3[C@H](O)[C@H](O)C/C(=N/OCc4ccccc4)[C@H]3CC[C@@H]2C(=O)N1C[C@@H]1CCCO1`, the activity, negative = inhibition was -11.3% [at 11.4 µM]. Consider `CCN=C(Nc1cccc(F)c1)SC1CC(=O)N(c2ccc(OC)cc2)C1=O` (stereo not drawn), for which the half-maximal activity concentration (AC50) is 6.31 µM (active). Turning to `Cc1ccc(NC(=O)CSc2nnc(-c3ccncc3)o2)cc1`, the activity, negative = inhibition was -3.56% [at 2.29 µM]. Regarding `C=C(CC1([C@@H](NP(=O)(c2ccccc2)c2ccccc2)[C@H]2C[C@@H]2CCN(C(=O)OCC)S(=O)(=O)c2ccc(C)cc2)CC1)c1ccccc1`, the half-maximal activity concentration (AC50) was 1.58 µM (active). For `COC(=O)N1CCC[C@@]2(CCN(c3ccncc3)C2)C1`, the half-maximal activity concentration (AC50) is 3.98 µM (active).

In the case of `COCCNc1nc(SCc2ccccc2)nc2sc3c(c12)CCC3`, the AC50 was 12.6 µM (active). For the molecule `COc1cccc(-c2nc(NCc3ccccc3OC)c3ccccc3n2)c1`, the half-maximal activity concentration (AC50) was 3.98 µM (active). For `CCc1ccc(NC(=O)Cn2nc(C(F)(F)F)c3c2CCC3)cc1`, the half-maximal activity concentration (AC50) was 12.6 µM (active). Take `CC(=O)Nc1sc2c(c1CN1CCN(C)CC1)CCCC2`: the AC50 entry is “inactive”.

Regarding `C=CC(=O)NC(NC(=O)C=C)c1ccc(Br)cc1`, the AC50 entry is “inactive”. On the same count and under the same terms, the same measure for `COC(=O)N1CCC2(CCN(C(=O)NC(C)C)CC2)CC1`: “inactive”; for `COCC(=O)N1CCC[C@@]2(CCN(C(=O)Nc3ccccc3)C2)C1`: “inactive”. Turning to `COc1ccc2c3c(ccc2c1)N[C@H](C(=O)O)CC3`, the activity, negative = inhibition is -10.2% [at 11.4 µM]. Turning to `C(=N\N1CCN(C2c3ccccc3-c3ccccc32)CC1)/c1cccnc1`, the AC50 is 12.6 µM (active). With `C[C@@H](O)[C@H]1C(=O)N2C(C(=O)O)=C(S[C@@H]3CN[C@H](C(=O)N(C)C)C3)[C@H](C)[C@H]12`, the activity, negative = inhibition is -19.2% [at 25.6 µM]. Regarding `CCNC(=O)C/C(C)=N/NC(=O)C12CC3CC(CC(C3)C1)C2`, the activity, negative = inhibition is 18.8% [at 2.29 µM]. Turning to `CNC(=O)[C@H](C)[C@@H]1C[C@@]1(C)[C@@H](NC(=O)OCc1ccccc1)c1ccccc1`, the AC50 is 2.51 µM (active). For the molecule `COCCn1c(=O)c(-c2cn(C)c3ccccc23)nc2cnc(Oc3cccc(Cl)c3)nc21`, the AC50 result is “inactive”. With `CC(C)CNC(=O)CCCc1c[nH]c2ccccc12`, the activity, negative = inhibition was 14.6% [at 2.29 µM]. With `Cc1cc(C)c(S(=O)(=O)NCC2CCC(C(=O)NCc3ccc4c(c3)OCO4)CC2)c(C)c1` (stereo not drawn), the AC50 is 0.891 µM (active).

As to `Cc1ccc(C(=O)COC(=O)c2ccc3c(c2)C(=O)N(c2cccc4ncccc24)C3=O)cc1C`, the half-maximal activity concentration (AC50) is 1.26 µM (active).

As for `CCOC(=O)CCN1C(=O)[C@H]2[C@H]3[C@H](O)[C@H](O)C/C(=N/O[C@@H]4O[C@@H](COC(C)=O)[C@@H](OC(C)=O)[C@@H](OC(C)=O)[C@H]4OC(C)=O)[C@@H]3CC[C@@H]2C1=O`, the activity, negative = inhibition is -20.3% [at 11.4 µM]. Consider `O=c1c(-c2cccs2)nc2cnc(N3CCNCC3)nc2n1Cc1cccs1`, for which the AC50 was 2.51 µM (active).

For `CC1(O)c2ccccc2C(=O)N1CCc1ccccc1F` (stereo not drawn), the AC50 result is “inactive”.

For `Cc1nc2ccccn2c1/C(O)=C1\C(=O)C(=O)N(CCN2CCOCC2)C1c1cccnc1` (stereo not drawn), the AC50 result is “inactive”.

`Nc1ccn([C@@H]2CC[C@H](CO)O2)c(=O)n1`: the AC50 result is “inactive”. Same read-out and setting: the same measure for `COC(=O)C[C@@H]1O[C@H]1[C@H](C)[C@@H](OC)C(C)C`: 3.98 µM (active). As to `COCC(=O)Oc1c(S(=O)(=O)c2ccc(C)cc2)c(C)nn1-c1ccccc1`, the AC50 entry was “inactive”. Consider `Cc1ccc(C)c(Nc2nc3nonc3nc2N2CCOCC2)c1`, for which the activity, negative = inhibition is -12.1% [at 2.29 µM]. For the molecule `COCCNc1cc(-c2ccccc2C)ncn1`, the AC50 result was “inactive”. Same read-out and setting: to `COc1ccc(S(=O)(=O)NNC(=O)C2Cc3c(ccc4ccccc34)O2)cc1` (stereo not drawn) belongs 10 µM (active); to `O=C(Nc1cc(Sc2ccccn2)cc([N+](=O)[O-])c1)c1ccc(Cl)cc1`, 7.94 µM (active).

As for `NCc1ccc(C(=O)O)cc1`, the activity, negative = inhibition was -14.2% [at 11.4 µM]. Regarding `Cc1cc(C)c(S(=O)(=O)Nc2ccccc2C(F)(F)F)c(C)c1`, the half-maximal activity concentration (AC50) was 2.51 µM (active). With `O=C(O)c1cc(=O)c2c(Cl)cc(Cl)cc2[nH]1`, the AC50 entry is “inactive”. In the case of `CC(=O)OC1CCC(OC(C)=O)c2c1n([O-])c(C)c(C)[n+]2=O` (stereo not drawn), the AC50 result is “inactive”.

Take `O=C(NNC(=S)Nc1ccccc1)c1ccco1`: the AC50 result was “inactive”. In the case of `Cn1c(Oc2ccccc2)c(C=O)c2ccccc21`, the AC50 result is “inactive”. Take `CN(C)c1ccc(-c2cc(-n3ccnc3)ncn2)cc1`: the AC50 was 0.0631 µM (active).

Take `Cc1ccccc1-c1nc(NCc2cccnc2)c2ccccc2n1`: the half-maximal activity concentration (AC50) was 0.501 µM (active). Regarding `CC12CCC(C(=O)O)(C/C1=N\O)C2(C)C` (stereo not drawn), the AC50 entry is “inactive”. With `O=C(NCCN1CCN(Cc2ccccc2)CC1)C1CC(=O)N(C2CCCC2)C1` (stereo not drawn), the AC50 entry is “inactive”. Still for that read-out and setting: to `NC(N)=NC(=O)Cc1c(Cl)cccc1Cl` belongs “inactive”; to `CC(=O)NCCNc1nc(-c2ccc(C(=O)N(C)C)cc2)nc2ccccc12`, “inactive”. On to `COC(=O)C1=C(CSc2nncn2C)NC(=O)NC1c1ccc(F)cc1` (stereo not drawn), for which the AC50 result was “inactive”. As for `COCCNc1nc(-c2ccccc2Cl)nc2ccccc12`, the AC50 was 12.6 µM (active). Turning to `COC(=O)[C@@]1(Cc2ccc(F)cc2)[C@H]2c3cc(C(=O)N(C)C)n(Cc4ccc(C(F)(F)F)nc4)c3C[C@H]2CN1C(=O)c1ccccc1`, the half-maximal activity concentration (AC50) is 1.26 µM (active).

As to `COC(=O)[C@@]1(Cc2ccc(F)cc2)[C@H]2c3cc(C(=O)N4CCCC4)n(Cc4c(CO)[nH]cc(C)c4=O)c3C[C@H]2CN1C(=O)c1ccccc1`, the AC50 was 2 µM (active). In the case of `O=C1OC2CC3CC1CC(O)(C3)C2` (stereo not drawn), the AC50 entry is “inactive”. Take `C[n+]1cc(-c2ccccc2)n2c1CCCCC2`: the AC50 result is “inactive”. Regarding `OC[C@@H](O)CN1CCN(c2ccccc2)CC1`, the AC50 result was “inactive”. Regarding `Cc1[nH]nc(-c2ccc(O)cc2O)c1-c1ccc(Cl)cc1`, the AC50 was 3.55 µM (active).

As to `NC(=O)/C(=N\OC(=O)c1ccco1)c1nc(-c2ccc(Br)cc2)cs1`, the AC50 entry was “inactive”. The same measure, in the same setting: to `COc1ccc2[nH]cc(CCNc3cc(-c4cccnc4)ncn3)c2c1` belongs 3.98 µM (active). Take `CC1Cc2ccccc2N1C(=O)Cn1c(=O)cc(O)c2ccccc21` (stereo not drawn): the AC50 was 25.1 µM (active).

`CC(=O)Nc1cccc(C(=O)OCc2ccc(C(=O)Oc3ccc(Cl)cc3)cc2)c1`: the AC50 entry is “inactive”.

Consider `CCCn1c(=O)c2[nH]c(-c3ccc(OCC(=O)NCCN)cc3)nc2n(CCC)c1=O`, for which the AC50 is 2.51 µM (active).

With `COc1ccccc1CNc1ncncc1-c1cccnc1`, the AC50 is 0.794 µM (active). With `CCC(=O)c1ccc2c(c1)N(CCCN(C)C)c1ccccc1S2`, the AC50 entry was “inactive”. The same measure, in the same setting: the same measure for `Clc1cccc(C=NC=Nc2cccc(Cl)c2)c1`: “inactive”; for `COc1ccccc1Cn1nnc2c(=O)[nH]c(C3CCN(C(=O)c4ccc(C)cc4)CC3)nc21`: 1.58 µM (active); for `CS(=O)(=O)Nc1cccc(-c2cncnc2Nc2ccc(F)cc2)c1`: 0.316 µM (active). For the molecule `O=c1c(CCc2ccccc2)nc2cnc(Oc3cccc(Cl)c3)nc2n1C[C@H]1CCCO1`, the AC50 was 0.501 µM (active). Consider `CCn1c2ccccc2c2cc(N=C3SC(CC(=O)Nc4ccccc4)C(=O)N3C)ccc21` (stereo not drawn), for which the AC50 was 5.01 µM (active).

With `O=C(O)COc1ccc(-c2nccc(-c3cccs3)n2)cc1`, the AC50 result is “inactive”.

With `Nc1nc2c(c(=O)[nH]1)CN(CCCN1CCOCC1)CN2`, the activity, negative = inhibition is -5.39% [at 11.4 µM]. On to `Cc1ccc(CN2C(=O)CCC2C(=O)NCc2cccnc2)cc1` (stereo not drawn), for which the AC50 was 2.24 µM (active). On to `CCn1nc(C)c(NC(=O)/C=C/c2cnn(C)c2C)c1C`, for which the AC50 entry is “inactive”.

On to `N[C@@H](Cc1ncccn1)C(=O)O`, for which the activity, negative = inhibition was 6.81% [at 11.4 µM]. For the molecule `CS(=O)(=O)N1CCC2(CCN(Cc3nccs3)CC2)CC1`, the AC50 entry was “inactive”.

In the case of `OC[C@@H]1O[C@@H](n2cnc3c(NC4CCCC4)ncnc32)[C@@H](O)[C@H]1O`, the AC50 result is “inactive”.

Turning to `CCCCCCCCCCCC1=C(O)C(=O)C=C(O)C1=O`, the AC50 entry is “inactive”. For `CCC(=O)NC(NC(=O)CC)C(Cl)Cl`, the AC50 entry is “inactive”. Turning to `COc1ccc(-n2c(CNC(=O)c3cc(OC)c(OC)c(OC)c3)n[nH]c2=S)cc1`, the concentration at half-maximal activity (AC50) was 7.94 µM (active).
